A short description of experiment [1]: CCTE_Shafer_MEA_acute_firing_rate_mean: CCTE's Neural Acute Assay for Mean Firing Rate, Shafer Lab (AID 2284009).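 Further: analyzed for loss of signal so actives lower firing rate relative to DMSO.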 A digest of the protocol: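 Spontaneous spiking of primary rat cortical networks, DIV 13/15, 37 C. Compound 0.03-40 uM, n ≥3 wells; 40 min baseline vs 40 min treated. Endpoint fitted in loss-of-signal direction against DMSO.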
A short description of experiment [2]: CCTE_Harrill_HTTr_Viability_MCF7: CCTE's 6-hour Cell Viability Assessment for the High-Throughput Transcriptomics (HTTr) Platform, in MCF-7 cells cultured in DMEM + 10% fetal bovine serum, Harrill Lab (AID 2284010). In a few lines:
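Eight-point concentration series, six-hour exposure. Propidium iodide exclusion imaged to assess membrane integrity as a cytotoxicity readout; bidirectional fitting was done with DMSO as negative control and activity baseline.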

A short description of experiment [3]: CCTE_Harrill_HTTr_Apoptosis_MCF7: CCTE's 6-hour Apoptosis Assessment for the High-Throughput Transcriptomics (HTTr) Platform, in MCF-7 cells cultured in DMEM + 10% fetal bovine serum, Harrill Lab (AID 2284011). In a few lines:
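Apoptosis in MCF-7 cells grown in DMEM with 10% fetal bovine serum was scored after a six hour exposure by high content imaging of caspase-3/7 activation (CellEvent Caspase 3/7 Green), with DMSO serving as negative control and baseline.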

The nature of experiment [4]: CCTE_Harrill_HTTr_CellCount_MCF7: CCTE's Cell Proliferation Assessment for the High-Throughput Transcriptomics (HTTr) Platform, Harrill Lab (AID 2284012; active means hit-call score of the fitted dose curve at least 0.9, where 1 is the maximum;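 further: count of Hoechst-stained nuclei per well by high-content imaging in MCF-7 cells; cells exposed to compound for six hours; intended direction is loss of nuclei count meaning fewer cells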). A digest of the protocol:
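For this full-screen endpoint, MCF-7 cultures received eight compound dilutions for six hours. Well nuclei counts from Hoechst imaging were analyzed relative to DMSO.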

A short description of experiment [5]: CCTE_Shafer_MEA_acute_burst_number: CCTE's Neural Acute Assay for Single-Electrode Bursts, Shafer Lab (AID 2284013). A digest of the protocol:
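Burst totals were derived with adaptive spike detection (8x rms threshold) on filtered signals from rat cortical cultures; change relative to pre-treatment baseline after 40-min compound exposure (0.03-40 uM) was fitted in the negative direction against DMSO.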

The nature of experiment [6]: CCTE_Shafer_MEA_acute_burst_duration_mean: CCTE's Neural Acute Assay for Mean Burst Duration, Shafer Lab (AID 2284014).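 Further: hits are decreases in mean burst duration relative to DMSO controls.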 A digest of the protocol:
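Acute exposure of mature rat cortical networks (DIV 13 or 15) grown on microelectrode arrays to 0.03-40 uM compound. Mean burst duration compared with the 40-min pre-dose baseline over a 40-min post-dose recording at 37 C.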

Experiment [7] in a line: CCTE_Shafer_MEA_acute_per_burst_spike_number_mean: CCTE's Neural Acute Assay for Average Number of Spikes Per Burst, Shafer Lab (AID 2284015).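 Further: hits are decreases in mean spikes per burst versus baseline.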 A digest of the protocol: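 Rat primary cortical neurons on 48-well MEAs (DIV 13 or 15) were treated with 0.03-40 uM compound at 37 C. Mean spikes per burst over 40 min were recorded before and after exposure and expressed as percent change from baseline, relative to DMSO.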

Experiment [8] is described as follows: CCTE_Shafer_MEA_acute_interburst_interval_mean: CCTE's Neural Acute Assay for Mean Interburst Interval, Shafer Lab (AID 2284016).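 Further: percent change of mean interburst interval versus each well's own pre-dose baseline; curves fitted for decrease in interburst interval relative to DMSO.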 In a few lines:
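Rat primary cortical neurons on 48-well MEAs at DIV 13 or 15 were exposed acutely to 0.03-40 uM. Spikes detected at 8x rms noise, 37 C. Mean interburst interval from 40 min recordings expressed as percent change from 40 min pre-treatment baseline.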

Experiment [9] can be described thus: CCTE_Shafer_MEA_acute_burst_percentage_mean: CCTE's Neural Acute Assay for Percentage of Spikes in a Burst, Shafer Lab (AID 2284017).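 On AC50: curve fitted for loss of signal so potency reflects decreased burst percentage.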 In a few lines: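 Primary rat cortical neurons on 48-well MEA plates, treated on DIV 13 or 15 at 0.03-40 uM. Spikes detected at 8x rms noise at 37C; percent change from 40-min baseline to 40-min post-dose recording, fitted versus DMSO.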

The nature of experiment [10]: CCTE_Shafer_MEA_acute_burst_percentage_std: CCTE's Neural Acute Assay for Standard Deviation of Burst Percentage, Shafer Lab (AID 2284018).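 Further: fitted in the negative direction so actives lower burst percentage SD.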 A digest of the protocol:
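Primary rat cortical neurons on 16-electrode MEA wells were recorded 40 min at baseline (DIV 13 or 15), then 40 min after compound (0.03-40 uM), at 37 C. Well value is SD across electrodes of spikes-in-bursts/total spikes; endpoint is percent change, DMSO-referenced.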

A short description of experiment [11]: CCTE_Shafer_MEA_acute_per_network_burst_spike_number_mean: CCTE's Neural Acute Assay for Average Number of Spikes in a Network Burst, Shafer Lab (AID 2284019).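 On AC50: curve fitted for loss of signal so actives reduce spikes per network burst.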 In a few lines:
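Acute exposure of rat primary cortical networks (DIV 13/15) on MEAs; adaptive spike detection at 8x rms noise, 37 C. Percent change in spikes per network burst after 40 min with compound (0.03-40 uM), negative direction vs DMSO.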

Experiment [12] can be described thus: CCTE_Shafer_MEA_acute_per_network_burst_spike_number_std: CCTE's Neural Acute Assay for Standard Deviation of Number of Spikes in a Network Burst, Shafer Lab (AID 2284020).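 Further: fitted for decrease in spike-number SD versus DMSO so actives lower it.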 A digest of the protocol:
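Acute MEA exposure, rat cortical neurons, 0.03-40 uM. Per-well % change versus own baseline; DMSO as negative control.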

The nature of experiment [13]: CCTE_Shafer_MEA_acute_per_network_burst_electrodes_number_mean: CCTE's Neural Acute Assay for Mean Number of Electrodes in a Network Burst, Shafer Lab (AID 2284021).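 Further: curves fitted for decreases only so hits reduce electrodes per burst.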 A digest of the protocol: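 Percent change from baseline in average electrode count per network burst, rat cortical cultures on 48-well MEAs; 40-min recordings each side of exposure, DIV 13 or 15; threshold 8x rms noise; DMSO as negative control.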

Experiment [14] can be described thus: CCTE_Shafer_MEA_acute_network_burst_percentage: CCTE's Neural Acute Assay for Percentage of Network Bursts, Shafer Lab (AID 2284022).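 Further: curves fitted for loss so actives lower network burst percentage.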 In a few lines: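 On DIV 13 or 15, at least three wells of rat cortical neurons per compound are dosed at 0.03-40 uM. Spontaneous firing is detected at 8x rms noise for 40 min before and after dosing at 37 C. The percent change in network-burst spike share is reported.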

A short description of experiment [15]: CCTE_Shafer_MEA_acute_cross_correlation_area: CCTE's Neural Acute Assay for Area of Cross Correlation, Shafer Lab (AID 2284024).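 Further: area under pooled inter-electrode spike cross-correlation near zero lag as percent change from own baseline; curves fitted for loss of cross-correlation area so actives lower synchrony.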 A digest of the protocol:
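Extracellular recordings from cultured rat cortical neurons measure network synchrony as cross-correlation area; each well's post-compound value (0.03-40 uM, 40 min) is compared with its own 40 min baseline to give percent change.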

The nature of experiment [16]: CCTE_Shafer_MEA_acute_cross_correlation_HWHM: CCTE's Neural Acute Assay for Cross Correlation at Half Width at Half Maximum, Shafer Lab (AID 2284026).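 Further: percent change per well from pre-dose baseline in spike cross-correlogram half width; hits are a decrease in cross-correlogram half width relative to DMSO.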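 On outcome: spontaneous network firing of rat primary cortical neurons on multiwell microelectrode arrays.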 In a few lines:
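Percent change in cross-correlogram half width at half maximum, narrower meaning more synchrony, was derived per well from paired 40-min recordings before and during exposure to 0.03-40 uM compound in rat cortical cultures at 37 C.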

Experiment [17] is described as follows: CCTE_Shafer_MEA_acute_synchrony_index: CCTE's Neural Acute Assay for Synchrony, Shafer Lab (AID 2284027).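 Further: network synchrony index of spontaneous spiking in primary rat cortical neurons on MEAs; fitted for loss of signal so actives lower synchrony relative to DMSO.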 A digest of the protocol: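 Acute exposure of rat primary cortical neurons (DIV 13 or 15) at 0.03-40 uM. Synchrony index, 40 min before vs after, as % change relative to DMSO control.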

Each structure is given as a SMILES string. Records with an inconclusive call do not appear. Activity calls are given as the source filed them. How the source made its calls, unless noted: active means hit-call score of the fitted dose curve at least 0.9, where 1 is the maximum; inactive means score below 0.9.

As a reminder, the AC50 is the midpoint of the concentration-response curve, whichever way the signal moves. For the compound `COc1cc2c(c(OC)c1OC)-c1ccc(OC)c(=O)cc1[C@@H](NC(C)=O)CC2`, the compound was classed as inactive in experiment [1], in experiment [2], in [3], in experiment [4], in [6] and in experiment [7]. Moreover, the outcome in [8], in [9], in experiment [10], in experiment [11], in experiment [12] and in experiment [15] was inactive. Besides, the outcome in experiment [16] and in [17] was inactive. Further, the concentration at half-maximal activity (AC50) in [5] was 34 µM (active); in [13], 31.6 µM (active); in [14] it was 4.03 µM (active).

`c1ccc2cc3ccccc3cc2c1`: the half-maximal activity concentration (AC50) was 0.003 µM (active) in [1], 0.0075 µM (active) in experiment [5], 0.003 µM (active) in experiment [14] and 0.00687 µM (active) in experiment [15]. The result in [2], in [3], in experiment [6], in experiment [7], in [8] and in [9] was inactive. For the same compound, the compound was classed as inactive in experiment [10], in [11], in experiment [12], in experiment [13], in experiment [16] and in experiment [17].

As to `CCOC(N)=O`, the outcome in experiment [2] and in experiment [3] was inactive.

Take `OCc1ccccc1`: the call in experiment [1], in experiment [2], in experiment [3], in experiment [4], in experiment [5] and in [6] was inactive. The compound was called inactive in experiment [7], in [8], in [9], in [10], in experiment [11] and in experiment [12]. Moreover, the compound was called inactive in experiment [13], in experiment [14], in experiment [15], in [16] and in [17].

`Cc1ccc(S(=O)(=O)NC(=O)NN2CCCCCC2)cc1`: the outcome in experiment [2] and in experiment [3] was inactive.

Consider `O=c1[nH]cnc2c1ncn2[C@H]1CC[C@@H](CO)O1`, for which the outcome in [2] and in [3] was inactive.

On to `OCCOCCOCCO`, for which the outcome in experiment [2] and in experiment [3] was inactive.

In the case of `COCc1nnc(-c2ccc[n+]([O-])c2)n1-c1c(Cl)c(Cl)cc2[nH]c(=O)c(=O)[nH]c12`, the result in experiment [1], in experiment [2], in [3], in experiment [5], in experiment [6] and in [10] was inactive. The compound was called inactive in [13] and in [15]. The AC50 in [7] was 8.06 µM (active); in experiment [8], 30 µM (active); in experiment [9], 17.2 µM (active); in [11] it was 4.76 µM (active); in experiment [12], 10.9 µM (active); in experiment [14] it was 29.2 µM (active). The AC50 is 8.51 µM (active) in experiment [16] and 14.7 µM (active) in experiment [17].

As to `C=CCc1cc(S(=O)(=O)c2ccc(O)c(CC=C)c2)ccc1O`, the outcome in [1], in experiment [2], in experiment [3], in experiment [5], in experiment [6] and in [7] was inactive. Also, the compound was classed as inactive in experiment [8], in experiment [9], in [10], in [11], in experiment [12] and in experiment [13]. The call in experiment [14], in experiment [15], in experiment [16] and in [17] was inactive.

With `CCCCCCCC1CCC(=O)O1` (stereo not given), the call in experiment [1], in experiment [2], in experiment [3], in experiment [4], in [5] and in [6] was inactive. Moreover, the result in experiment [7], in [8], in experiment [10], in [11], in experiment [12] and in experiment [13] was inactive. For the same compound, the result in [14], in experiment [15] and in experiment [17] was inactive. The concentration at half-maximal activity (AC50) in [9] was 20 µM (active).

On to `Cc1nccn1-c1ccc(Sc2cccc(C3(C(N)=O)CCOCC3)c2)cc1`, for which the result in [2] and in experiment [3] was inactive.

Consider `CNC(C)=O`, for which the result in experiment [2] and in experiment [3] was inactive.

The record behind these values is PubChem BioAssay (EPA / NIEHS).
